According to PubChem BioAssay AID1159580 (chemical genetic matrix, 2015):
Several values for one entry are separate records, joined by “and”; a condition that tells them apart may be missing. Identical values can stand only once. Screen size: about 5,500 compounds; about 2,000 (36%) were called active. Inconclusive results (about 18%) are left out. Rule as the data show it: active = normalized growth mostly below about 0.91 (no sharp cut-off); inconclusive = no clear call, values can overlap the other calls; inactive = mostly above about 0.92. This is one part of the list.

Assay: chemical genetic growth profiling, strain panel (AID 1159580);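 also: tested at 20 µM; growth read once vehicle control cultures reached saturation at 30 °C; 1 = growth at the plate median or of vehicle wells; lower values mean less growth of the strain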
Conditions: S. cerevisiae deletion strains, growth OD

Measured: normalized growth

CCN(CC)CCOC(=O)c1ccc(N)cc1
inactive: locus YAL013W, strain DEP1, stronger effect = lower value 0.955 | locus YAL021C, strain ccr4, stronger effect = lower value 0.964 | locus YAL026C, strain drs2, stronger effect = lower value 0.989 | locus YAL030W, strain snc1, stronger effect = lower value 0.986 | locus YAL040C, strain CLN3, stronger effect = lower value 1.04 | locus YBL061C, strain skt5, stronger effect = lower value 0.999 | locus YBR009C, strain hhf1, stronger effect = lower value 0.95 | locus YBR021W, strain FUR4, stronger effect = lower value 1.01 | locus YBR023C, strain chs3, stronger effect = lower value 0.976 | locus YBR171W, strain sec66, stronger effect = lower value 0.988 | locus YBR229C, strain ROT2, stronger effect = lower value 1.01 | locus YBR231C, strain swc5, stronger effect = lower value 1.01 | locus YBR279W, strain paf1, stronger effect = lower value 0.979 | locus YCL011C, strain gbp2, stronger effect = lower value 0.955 | locus YCL016C, strain dcc1, stronger effect = lower value 0.963 | locus YCL029C, strain bik1, stronger effect = lower value 0.989 | locus YCL061C, strain MRC1 (second series), stronger effect = lower value 0.977 | locus YCL061C, strain MRC1, stronger effect = lower value 0.975 | locus YCL069W, strain vba3, stronger effect = lower value 0.972 | locus YCR088W, strain abp1, stronger effect = lower value 0.978 | locus YDL005C, strain med2, stronger effect = lower value 0.99 | locus YDL035C, strain GPR1, stronger effect = lower value 1.01 | locus YDL040C, strain nat1, stronger effect = lower value 1 | locus YDL074C, strain BRE1, stronger effect = lower value 1.03 | locus YDL101C, strain DUN1, stronger effect = lower value 1.01 | locus YDL134C, strain PPH21, stronger effect = lower value 1.01 | locus YDL185W, strain tfp1, stronger effect = lower value 0.995 | locus YDL192W, strain arf1, stronger effect = lower value 0.986 | locus YDR001C, strain nth1, stronger effect = lower value 0.973 | locus YDR069C, strain doa4, stronger effect = lower value 0.998 | locus YDR101C, strain arx1, stronger effect = lower value 1 | locus YDR137W, strain rgp1, stronger effect = lower value 0.98 | locus YDR150W, strain NUM1, stronger effect = lower value 0.999 | locus YDR159W, strain sac3, stronger effect = lower value 0.928 | locus YDR162C, strain NBP2, stronger effect = lower value 1.01 | locus YDR195W, strain ref2 0.999 | locus YDR297W, strain sur2, stronger effect = lower value 0.986 | locus YDR318W, strain mcm21, stronger effect = lower value 0.977 | locus YDR334W, strain swr1, stronger effect = lower value 0.982 | locus YDR335W, strain msn5, stronger effect = lower value 0.981 | locus YDR363W, strain ESC2, stronger effect = lower value 1.01 | locus YDR388W, stronger effect = lower value 0.997 | locus YDR392W, strain spt3, stronger effect = lower value 0.928 | locus YDR502C, strain sam2, stronger effect = lower value 0.997 | locus YEL003W, strain gim4, stronger effect = lower value 0.98 | locus YEL037C, strain rad23, stronger effect = lower value 0.989 | locus YEL061C, strain CIN8 (second series), stronger effect = lower value 0.978 | locus YEL061C, strain CIN8, stronger effect = lower value 1.01 | locus YER002W, strain NOP16, stronger effect = lower value 0.984 | locus YER015W, strain faa2, stronger effect = lower value 1 | locus YER016W, strain bim1, stronger effect = lower value 0.979 | locus YER110C, stronger effect = lower value 0.999 | locus YER111C, strain swi4, stronger effect = lower value 0.977 | locus YER155C, strain BEM2 (second series), stronger effect = lower value 1.06 | locus YER155C, strain BEM2, stronger effect = lower value 1 | locus YER167W, strain BCK2, stronger effect = lower value 1 | locus YFR010W, strain ubp6, stronger effect = lower value 0.988 | locus YGL078C, strain dbp3, stronger effect = lower value 0.997 | locus YGL086W, strain mad1, stronger effect = lower value 0.994 | locus YGL167C, strain pmr1, stronger effect = lower value 0.997 | locus YGL173C, strain kem1, stronger effect = lower value 0.994 | locus YGL227W, strain vid30, stronger effect = lower value 0.984 | locus YGL240W, strain doc1, stronger effect = lower value 1.01 | locus YGL248W, strain PDE1, stronger effect = lower value 1.01 | locus YGL253W, strain hxk2, stronger effect = lower value 0.963 | locus YGR078C, strain PAC10, stronger effect = lower value 1.01 and 0.99 | locus YGR135W, strain pre9, stronger effect = lower value 0.997 | locus YGR229C, strain SMI1, stronger effect = lower value 0.964 | locus YGR252W, strain gcn5, stronger effect = lower value 0.998 | locus YHR013C, strain ard1, stronger effect = lower value 0.969 | locus YHR027C, strain rpn1, stronger effect = lower value 0.97 | locus YHR030C, strain SLT2, stronger effect = lower value 1 and 1.05 | locus YHR079C, strain IRE1 (second series), stronger effect = lower value 0.981 | locus YHR079C, strain IRE1, stronger effect = lower value 1.04 | locus YHR094C, strain hxt1, stronger effect = lower value 0.983 | locus YHR129C, strain ARP1, stronger effect = lower value 1.01 | locus YHR142W, strain chs7, stronger effect = lower value 0.972 | locus YHR200W, strain rpn10, stronger effect = lower value 0.997 | locus YIL066C, strain RNR3, stronger effect = lower value 1.01 | locus YIL073C, strain SPO22, stronger effect = lower value 0.969 | locus YIL125W, strain kgd1, stronger effect = lower value 0.995 | locus YIR030C, strain dcg1, stronger effect = lower value 0.993 | locus YJL092W, strain hpr5, stronger effect = lower value 0.992 | locus YJL095W, strain BCK1 (second series), stronger effect = lower value 0.993 | locus YJL095W, strain BCK1, stronger effect = lower value 1.03 | locus YJL115W, strain asf1, stronger effect = lower value 0.98 | locus YJL129C, strain trk1, stronger effect = lower value 0.989 | locus YJL134W, strain LCB3, stronger effect = lower value 0.999 | locus YJL154C, strain vps35, stronger effect = lower value 0.987 | locus YJL164C, strain tpk1, stronger effect = lower value 0.961 | locus YJL166W, strain qcr8, stronger effect = lower value 1.02 | locus YJL168C, strain set2, stronger effect = lower value 0.993 | locus YJL187C, strain SWE1 (second series), stronger effect = lower value 1.01 | locus YJR043C, strain POL32, stronger effect = lower value 1.01 | locus YJR066W, strain TOR1, stronger effect = lower value 0.999
